PubChem BioAssay (NCI)
Compounds without any hit were thinned out: in the full panel of roughly 83,000, 20% have a hit.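 48-hour exposure, single concentration, 96-well plates; percent growth endpoint where 0 means no net growth. Active: below 10.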 Unmarked numbers belong to inactive results. Calls of active or inactive are those of the source.

Columns and labels:
Test in all cases: NCI-60 one-dose screen, 48 h (100 = growth as untreated, 0 = no growth, -100 = all killed)
Settings in all cases: 10 µM
SR leukemia = system: SR leukemia
RPMI-8226 leukemia = system: RPMI-8226 leukemia
OVCAR-8 ovarian = system: OVCAR-8 ovarian
OVCAR-5 ovarian = system: OVCAR-5 ovarian
OVCAR-4 ovarian = system: OVCAR-4 ovarian
SK-OV-3 ovarian = system: SK-OV-3 ovarian
IGROV1 ovarian = system: IGROV1 ovarian
OVCAR-3 ovarian = system: OVCAR-3 ovarian
HS 578T breast = system: HS 578T breast
NCI/ADR-RES ovarian = system: NCI/ADR-RES ovarian

SMILES	growth (SR leukemia)	growth (RPMI-8226 leukemia)	growth (OVCAR-8 ovarian)	growth (OVCAR-5 ovarian)	growth (OVCAR-4 ovarian)	growth (SK-OV-3 ovarian)	growth (IGROV1 ovarian)	growth (OVCAR-3 ovarian)	growth (HS 578T breast)	growth (NCI/ADR-RES ovarian)
Cc1n[nH]c(C)c1N=Nc1cccc2c1C(=O)c1ccccc1C2=O	91.4%	104%	91.3%	91.8%	89.5%	93.6%	84.1%	106%	96.7%	89.1%
COc1ccc(/C(=N\N)C(=O)c2ccccc2)cc1 (tested in a mixture with another compound)	111%	90%	103%	96.7%	95.9%	97.7%	107%	102%	97.1%	102%
O=C(CN(C1CCCCC1)C1CCCCC1)Nc1ccc(S(=O)(=O)c2ccc(NC(=O)CN(C3CCCCC3)C3CCCCC3)cc2)cc1	-51.4% (active)	-66.9% (active)	3.23% (active)	-54.8% (active)	-72.6% (active)	76.6%	-52.3% (active)	-85.2% (active)	33.9%	4.04% (active)
O=C(NCCCNS(=O)(=O)c1ccc(Cl)cc1)Nc1ccc(-n2cc(-c3ccncc3)c(-c3ccc(Cl)c(O)c3)n2)cc1	17%	18.7%	36%	70.8%	44.2%	68.8%	62%	50%	40.9%	76.8%
COc1ccccc1/C=N\N/C(N)=N\N=C\c1ccccc1OC	-23.1% (active)	1.89% (active)	27.2%	32.3%	42.4%	26.3%	12%	-13.2% (active)	-14.7% (active)	22.6%
COc1cccc(CNc2cccc3cn[nH]c23)c1O	103%	100%	96.5%	106%	80.7%	101%	88.8%	100%	–	105%
O=C(O)c1cc([N+](=O)[O-])ccc1Oc1ccccc1	91%	97.8%	97%	101%	104%	106%	114%	105%	93.8%	101%
COc1ccc2cc(-c3nc4ccccc4s3)c(Cl)nc2c1OC	87.6%	101%	103%	105%	94.6%	93.4%	103%	91.5%	89.9%	99.8%
CNC(=O)c1cn2c3c(c(N4CCN(C)CC4)c(F)cc3c1=O)OC[C@@H]2C	90.6%	96.3%	106%	105%	94.1%	102%	111%	107%	101%	102%
CC(C)N(CCOc1ccc(-c2nc3sccn3c2-c2ccnc(S(C)(=O)=O)n2)cc1)C(C)C	74.4%	71.2%	90.6%	104%	72%	90.3%	96.2%	72.8%	76.6%	89.2%
CCc1ccc(-c2ccc(-n3nc(C)c4c(N)nc(Cc5ccccc5)nc43)cc2)cc1	21.2%	86%	32.3%	73.5%	63.9%	62.8%	68%	80%	57.6%	38.4%
CC(C)(C)c1ccc(S(=O)(=O)N[C@H]2CC[C@H]3[C@@H]4CCc5cc(O)ccc5[C@H]4CC[C@]23C)cc1	20.5%	37.9%	50%	92.7%	51.4%	87%	44.6%	37.3%	63.1%	46.4%
O=C1c2ccccc2C(=O)c2c1ccc(C(Br)Br)c2[N+](=O)[O-]	-32% (active)	-7.34% (active)	43.1%	49.7%	-23.9% (active)	88.1%	-55% (active)	-84% (active)	103%	50.3%
C[C@]12CC[C@@H]3c4ccc(OS(=O)(=O)O)cc4CC[C@H]3[C@@H]1CC[C@@H]2NS(=O)(=O)c1ccc(-c2ccccc2)cc1	38.6%	32.4%	67.6%	113%	66.9%	91.6%	70.4%	52.6%	89.3%	58.5%
Nc1ncnc2c1ncn2C1(CO)OCC(O)C(O)C1O (stereo not drawn)	109%	104%	102%	109%	111%	98.2%	105%	103%	104%	98.6%
c1ccc2c(c1)Cc1ccccc1N2CCN1CCCCC1	94.1%	87.2%	91.2%	96.6%	95.2%	88.8%	83.5%	108%	113%	88.5%
NC1=NC(c2ccccc2)C2=C(N1)/C(=C/c1ccccc1)CCC2 (stereo not drawn)	46%	-7.58% (active)	80%	106%	81.3%	74%	100%	81.6%	88.5%	95.8%
COc1ccc(/C(C#N)=C/c2cccc(OC)c2OC)cc1	41.2%	91.1%	96%	97.7%	98.8%	96.2%	80.6%	94.2%	91.6%	53.3%
CNS(=O)(=O)Oc1ccc(-c2sc3cc(OS(=O)(=O)NC)ccc3c2C(=O)c2ccc(OCCN3CCCCC3)cc2)cc1	27%	35.9%	86.6%	88.3%	69.8%	76.1%	85.6%	83.6%	58.9%	71.4%
C(=N\Nc1ncnc2sc3c(c12)CCNC3)/c1cccc2ccccc12	22%	-30.1% (active)	58.2%	89.8%	42.7%	103%	89.9%	–	96.8%	75.4%
CN1CCN(C2=Nc3ccccc3Oc3ccc(Cl)cc32)CC1	76.9%	99.5%	107%	96.1%	84.3%	117%	97.2%	104%	104%	98%
